For 6 targets, log2 fold change results are on record in the supplement of paper PMC10849652.

What all share (experiment): log2 fold change, soluble protein after heating vs DMSO (PISA); higher = thermal stabilisation; K562 cells, 10 uM, 30 min; active = over 0.2 and 3.5 SD of the protein, either way, in both replicates (recomputed)
Compound in assay [1]: CS(=O)(=O)c1ccc(-c2cnc(N)c(C(=O)Nc3ccccc3)n2)cc1
A digest of the protocol: (§1)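 K562 cells at 2×10^6 cells/mL were exposed to 10 μM compound for 30 min, then aliquots were heated for 3 min across 48°C-58°C, pooled, and extracted in PBS containing 0.5% NP-40 at 4°C. The supernatant after 21,000xg for 90 min was taken as soluble protein and measured by TMTpro 16plex LC-MS/MS with channel sums equalised. Thermal stability is reported relative to control samples, with values from duplicates. Fold changes are given on a log2 scale.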

Compound in another assay: C[C@@H](Oc1cc(-c2cnn(C3CCNCC3)c2)cnc1N)c1c(Cl)ccc(F)c1Cl [crizotinib]
A digest of the protocol: as §1

Compound in assay [2]: C[C@@H]1COCCN1C2=NC(=NC(=C2)C3(CC3)S(=O)(=O)C)C4=C5C=CNC5=CC=C4
A digest of the protocol:
as §1

Compound in assay [3]: C[C@H](C1=CC=C(C=C1)C(=O)NC2=C3C=CNC3=NC=C2)N
A digest of the protocol: as §1

Compound in another assay: C[C@H](Nc1ncnc2nc[nH]c12)c1cc2cccc(Cl)c2c(=O)n1-c1ccccc1 [duvelisib]
A digest of the protocol:
as §1

Compound in a further assay: Cc1cc(Nc2cc(CN3CCOCC3)c3nc(C)c(Cc4ccc(Cl)cc4F)n3n2)n[nH]1 [gandotinib]
A digest of the protocol:
as §1

Compound in the next assay: Cc1cc(Nc2cc(N3CCN(C)CC3)nc(Sc3ccc(NC(=O)C4CC4)cc3)n2)n[nH]1 [tozasertib]
An outline of the steps: as §1

Compound in assay [4]: Cc1cc(SCc2sc(-c3ccc(C(F)(F)F)cc3)nc2C)ccc1OCC(=O)O
An outline of the steps: as §1

Compound in another assay: Cc1ccc(-n2nc(C(C)(C)C)cc2NC(=O)Nc2ccc(OCCN3CCOCC3)c3ccccc23)cc1 [doramapimod]
A digest of the protocol: as §1

Compound in a further assay: Cc1ccc(C(=O)N(CCCN)[C@@H](c2nc3cc(Cl)ccc3c(=O)n2Cc2ccccc2)C(C)C)cc1 [ispinesib]
An outline of the steps: as §1

Compound in another assay: Cc1ccc(NC(=O)c2ccc(CN3CC[C@H](N(C)C)C3)c(C(F)(F)F)c2)cc1Nc1nccc(-c2cncnc2)n1 [bafetinib]
A digest of the protocol:
as §1

Compound in assay [5]: Cc1cccc(CC(=O)N2CCc3c2ccc(-c2cn(C)c4ncnc(N)c24)c3F)n1
An outline of the steps:
as §1

Compound in a further assay: Cc1cn(-c2cc(NC(=O)c3ccc(C)c(Nc4nccc(-c5cccnc5)n4)c3)cc(C(F)(F)F)c2)cn1 [nilotinib]
An outline of the steps:
as §1

Compound in assay [6]: Cc1nc(Nc2n[nH]c3c2CN(C(=O)N[C@H](CN(C)C)c2ccccc2)C3(C)C)c2sccc2n1
A digest of the protocol:
as §1

Compound in the next assay: Cc1nc(Nc2ncc(C(=O)Nc3c(C)cccc3Cl)s2)cc(N2CCN(CCO)CC2)n1 [dasatinib]
An outline of the steps:
as §1

Compound in assay [7]: Cc1ncc(-c2ccnc(Nc3ccc(S(C)(=O)=O)cc3)n2)n1C(C)C
An outline of the steps:
as §1

Compound in assay [8]: Cn1cc(-c2ccc3c(c2)CCN3C(=O)Cc2cccc(C(F)(F)F)c2)c2c(N)ncnc21
A digest of the protocol: as §1

Compound in assay [9]: Cn1cc(-c2ccc3nnc(C(F)(F)c4ccc5ncccc5c4)n3n2)cn1
An outline of the steps: as §1

Compound in another assay: Cn1cncc1[C@@](N)(c1ccc(Cl)cc1)c1ccc2c(c1)c(-c1cccc(Cl)c1)cc(=O)n2C [tipifarnib]
A digest of the protocol:
as §1

Compound in a further assay: FC(F)(F)c1ccc(/C=C/c2nc(COc3ccc(CCCCn4ccnn4)cc3)co2)cc1 [mubritinib]
A digest of the protocol:
as §1

Of roughly 7,900 targets only a part is listed; those with a hit were picked by preference. About 0.6% of all pairs of compound and target were hits. A number with no mark means an inactive call.

Sequence of UniProt P67870 (P67870 whole entry, looked up): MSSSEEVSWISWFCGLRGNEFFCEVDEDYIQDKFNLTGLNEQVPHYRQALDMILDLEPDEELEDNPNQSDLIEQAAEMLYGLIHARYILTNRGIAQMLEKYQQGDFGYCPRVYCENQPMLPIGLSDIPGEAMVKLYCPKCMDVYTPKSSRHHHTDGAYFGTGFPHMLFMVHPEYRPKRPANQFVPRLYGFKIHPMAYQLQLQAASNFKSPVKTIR
Sequence of UniProt P83916 (P83916 whole entry, looked up): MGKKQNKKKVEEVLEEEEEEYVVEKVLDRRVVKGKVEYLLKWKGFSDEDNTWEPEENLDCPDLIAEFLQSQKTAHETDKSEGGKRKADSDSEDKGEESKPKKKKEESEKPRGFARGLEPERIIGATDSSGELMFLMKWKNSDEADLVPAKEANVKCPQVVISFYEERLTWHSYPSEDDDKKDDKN
Sequence of UniProt P50416 (P50416 whole entry, looked up): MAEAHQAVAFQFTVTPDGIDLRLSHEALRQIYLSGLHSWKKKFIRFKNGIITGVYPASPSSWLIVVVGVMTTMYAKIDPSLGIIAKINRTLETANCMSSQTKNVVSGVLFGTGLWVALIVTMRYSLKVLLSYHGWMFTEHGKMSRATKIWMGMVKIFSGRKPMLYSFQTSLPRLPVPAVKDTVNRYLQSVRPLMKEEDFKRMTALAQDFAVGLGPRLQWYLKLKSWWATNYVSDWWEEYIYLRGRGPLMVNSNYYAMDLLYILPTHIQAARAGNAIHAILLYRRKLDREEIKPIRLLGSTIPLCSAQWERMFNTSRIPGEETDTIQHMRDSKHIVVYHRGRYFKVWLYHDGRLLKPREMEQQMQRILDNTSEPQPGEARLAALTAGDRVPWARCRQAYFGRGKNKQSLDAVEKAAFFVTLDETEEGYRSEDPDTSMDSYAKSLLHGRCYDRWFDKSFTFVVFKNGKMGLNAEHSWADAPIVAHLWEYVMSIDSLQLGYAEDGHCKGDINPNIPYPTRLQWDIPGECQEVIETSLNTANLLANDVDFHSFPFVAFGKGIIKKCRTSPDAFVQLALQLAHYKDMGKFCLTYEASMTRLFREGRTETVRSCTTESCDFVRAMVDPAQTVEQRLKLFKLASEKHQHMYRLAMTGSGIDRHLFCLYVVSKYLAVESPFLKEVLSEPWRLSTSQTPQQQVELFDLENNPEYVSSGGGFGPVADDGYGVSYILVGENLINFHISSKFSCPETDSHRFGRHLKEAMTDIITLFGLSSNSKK
Sequence of UniProt P61024 (P61024 whole entry, looked up): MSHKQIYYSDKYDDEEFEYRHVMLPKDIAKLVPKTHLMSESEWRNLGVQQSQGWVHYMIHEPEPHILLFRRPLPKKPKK
Sequence of UniProt P51790 (P51790 whole entry, looked up): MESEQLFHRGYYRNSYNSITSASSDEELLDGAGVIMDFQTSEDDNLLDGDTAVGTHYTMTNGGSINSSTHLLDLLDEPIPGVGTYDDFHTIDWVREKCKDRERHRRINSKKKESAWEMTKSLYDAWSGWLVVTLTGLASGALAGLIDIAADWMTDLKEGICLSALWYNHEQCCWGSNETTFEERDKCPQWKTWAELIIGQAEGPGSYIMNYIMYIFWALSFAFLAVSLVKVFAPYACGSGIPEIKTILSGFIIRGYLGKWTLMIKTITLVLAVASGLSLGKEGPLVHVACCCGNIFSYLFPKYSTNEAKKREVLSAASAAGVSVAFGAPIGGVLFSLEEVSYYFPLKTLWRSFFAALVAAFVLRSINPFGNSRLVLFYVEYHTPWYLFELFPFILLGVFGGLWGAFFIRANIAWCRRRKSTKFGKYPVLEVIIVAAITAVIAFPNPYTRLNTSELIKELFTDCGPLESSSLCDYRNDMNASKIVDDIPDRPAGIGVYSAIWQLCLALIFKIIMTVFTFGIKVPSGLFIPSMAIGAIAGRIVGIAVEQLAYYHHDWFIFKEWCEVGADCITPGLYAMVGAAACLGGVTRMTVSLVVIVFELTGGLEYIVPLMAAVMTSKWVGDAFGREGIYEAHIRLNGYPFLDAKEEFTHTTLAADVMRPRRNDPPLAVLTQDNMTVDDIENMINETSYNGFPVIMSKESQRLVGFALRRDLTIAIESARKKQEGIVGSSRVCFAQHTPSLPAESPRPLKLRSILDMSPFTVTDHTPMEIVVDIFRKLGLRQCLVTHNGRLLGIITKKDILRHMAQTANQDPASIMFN

For CPT1A (UniProt P50416), the log2 fold change was 0.043 in [1]; 0.546 (active) in the assay with crizotinib; 0.02 in assay [2]; 0.047 in assay [3]; 0.022 with duvelisib; 0.211 with gandotinib. The log2 fold change with tozasertib is 0.161; in assay [4], 0.079; in the assay with doramapimod, 0.012; with ispinesib it was 0.322; with bafetinib it was 0.171; in [5], 0.006. Further, the log2 fold change was 0.058 with nilotinib; 0.021 in assay [6]; -0.042 with dasatinib; -0.107 in assay [7]; -0.024 in [8]; -0.036 in assay [9]. The log2 fold change was 0.187 with tipifarnib and -0.05 with mubritinib.

Regarding CHCHD1 (UniProt Q96BP2), the log2 fold change in [1] was -0.115; with crizotinib, -0.54 (active); in [2] it was -0.203; in [3], -0.067; in the assay with duvelisib, -0.061; with gandotinib it was -0.085. Moreover, the log2 fold change in the assay with tozasertib is -0.045; in assay [4], 0.036; with doramapimod, -0.087; in the assay with ispinesib, 0.06; with bafetinib it was -0.084; in assay [5], 0.081. In addition, the log2 fold change with nilotinib was -0.007; in [6] it was 0.02; with dasatinib, -0.057; in [7], -0.031; in assay [8] it was -0.153; in assay [9], 0.105. Further, the figures for the log2 fold change with tipifarnib and in the assay with mubritinib were 0.077 and 0.104, respectively.

Take CKS1B (UniProt P61024): the log2 fold change in [1] is -0.013; in the assay with crizotinib it was 0.063; in assay [2] it was 0.06; in assay [3] it was -0.051; with duvelisib, 0.022; in the assay with gandotinib, 0. Also, the log2 fold change is 0.02 in the assay with tozasertib; -0.093 in [4]; -0.026 with doramapimod; 0.224 with ispinesib; -0.065 in the assay with bafetinib; -0.06 in assay [5]. Also, the log2 fold change in the assay with nilotinib is 0.14; in assay [6] it was -0.016; with dasatinib, 0; in assay [7], 0.026; in assay [8], 0.067; in assay [9], 0.017. The log2 fold change was -0.043 in the assay with tipifarnib and 0.056 with mubritinib.

On to CLCN3 isoform 2 (UniProt P51790), for which the log2 fold change is -0.008 in [1]; -0.074 in the assay with crizotinib; 0.09 in assay [2]; -0.142 in [3]; 0.015 with duvelisib; 0.02 with gandotinib. The log2 fold change is 0.002 with tozasertib; -0.011 in [4]; 0.009 with doramapimod; -0.25 with ispinesib; -0.044 with bafetinib; 0.076 in assay [5]. The log2 fold change in the assay with nilotinib is -0.016; in assay [6] it was 0.034; in the assay with dasatinib, 0.027; in assay [7], 0.017; in assay [8], 0.017; in assay [9], 0.027. For the same target, the log2 fold change with tipifarnib is 0.004; with mubritinib, -0.004.

As for CSNK2B (UniProt P67870), the log2 fold change in assay [1] is 0.05; with crizotinib it was -0.037; in assay [2], 0.049; in assay [3] it was -0.128; with duvelisib, 0.075; with gandotinib it was -0.027. For the same target, the log2 fold change in the assay with tozasertib is 0.006; in assay [4], -0.005; with doramapimod it was -0.002; with ispinesib it was 0.016; with bafetinib, 0.036; in [5], 0.014. The log2 fold change in the assay with nilotinib is 0.052; in assay [6], 0.018; in the assay with dasatinib, 0.015; in [7], -0.05; in [8] it was 0.038; in [9], -0.01. Besides, the values for the log2 fold change with tipifarnib and in the assay with mubritinib were -0.042 and -0.017, respectively.

CBX1 (UniProt P83916): the log2 fold change was -0.03 in assay [1]; 0.001 in the assay with crizotinib; 0.043 in assay [2]; -0.08 in assay [3]; -0.006 with duvelisib; 0.004 with gandotinib. Besides, the log2 fold change in the assay with tozasertib is 0.06; in [4] it was -0.056; with doramapimod, 0.105; with ispinesib it was 0.04; in the assay with bafetinib, -0.037; in assay [5], -0.025. Besides, the log2 fold change with nilotinib was 0.141; in assay [6], -0.089; in the assay with dasatinib, 0.084; in [7] it was -0.003; in assay [8], -0.034; in assay [9], 0.011. Moreover, the log2 fold change with tipifarnib is -0.039; in the assay with mubritinib, 0.066.
